Entries with a potency or affinity are not part of this list. Records with an inconclusive call do not appear. The source made the active and inactive calls. Unless noted, the rule behind the calls is not given here.
Experiments:
[1] = RMG-1 ovarian cancer cell viability loss – cherry-pick, dose response (AID 687029;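 active = signal drop whose fitted half-maximal concentration is at most twice the top valid dose, in every test run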;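 note: cells exposed to compound for 96 hours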)
[2] = IOSE-T80 viability loss, PAX8-independent line – cell-based, cherry-pick, selectivity assay for PAX8 inhibitor project, dose response (AID 687032;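 active = fitted half-maximal concentration for viability loss no higher than twice the top valid dose, in every repeat run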;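 note: cells exposed to compound for 96 h before reading; 0% = neutral control wells and -100% = 2 µM mitoxantrone kill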)
[3] = CMV-driven luciferase expression suppression in HEK293 – cell-based, luminescence, dry powder, counter-screen for Pax8 inhibitor project, dose response (AID 743020;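 active = signal-lowering compounds whose fitted half-maximal concentration is at or below twice the top tested dose in every run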;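 note: HEK293 cells stably expressing the CMV luciferase reporter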)
[4] = IGROV1 cell killing – plate reader, dry powder samples, PAX8 inhibitor project, dose response (AID 743043);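 note: more negative means fewer viable cells or more cytotoxicity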
[5] = toxicity toward immortalized ovarian surface epithelium – cell-based, plate reader, dry powder samples, cytotoxicity control for PAX8 inhibitor project, dose response (AID 743045);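 note: 0% = neutral control median and -100% = positive control median; more negative values mean more cell killing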
[6] = OVCAR8 cell viability loss – plate reader, dry powder samples, PAX8 project, dose response (AID 743197)
[7] = A2780 cell killing – plate reader, dry powder samples, cytotoxicity control, dose response (AID 743046);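 note: 0% = neutral control wells and -100% = cytotoxic reference compound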
[8] = general cell-killing toxicity readout – plate reader, dry powder samples, cytotoxicity control for PAX8 inhibitor project, dose response (AID 743021)
[9] = toxicity toward HepG2 liver cells – cell-based, plate reader, cherry-pick, antagonist series, cytotoxicity control, dose response (AID 743416);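 note: 0% = neutral control wells and -100% = positive control wells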
[10] = OVCAR-3 cell viability loss – plate reader, dry powder samples, PAX8 inhibitor project, dose response (AID 743044); conditions: max activity: at 35 µM, hits give low values unless noted

Measured: max activity

Cc1ccccc1-c1ccc2c(c1)O[C@H](CN(C)C(=O)Nc1ccc(C(F)(F)F)cc1)[C@H](C)CN([C@@H](C)CO)S2(=O)=O
inactive: [1] | [2] | [3] | [4] | [5] | [6]

C[C@H](CO)N1C[C@H](C)[C@H](CN(C)C(=O)[C@H](Cc2ccccc2)N(C)C)OCc2ccccc2-c2c(n(C)c3ccccc23)C1=O
inactive: [1] | [2] | [3] | [4] | [5] | [6]

C[C@@H]1CN([C@@H](C)CO)C(=O)c2cc(NC(=O)Nc3ccc(F)cc3)ccc2O[C@@H](C)CCCCO[C@H]1CN(C)Cc1ccc(C(F)(F)F)cc1
inactive: [1] | [2] | [3] | [4] | [5]

CCCC#Cc1ccc([C@@H]2[C@H](C#N)N(S(=O)(=O)c3cccc(F)c3)[C@H]2CO)cc1
inactive: [1] | [2] | [3] | [4] | [5] | [6]

CN(C)CC(=O)N1CCCCN2[C@H](CO)[C@H](c3ccc(/C=C/c4ccccc4)cc3)[C@H]2C1
inactive: [1] | [2] | [3] | [4] | [5] | [7]

C[C@H](CO)N1C[C@H](C)[C@@H](CN(C)Cc2ccc(C(F)(F)F)cc2)Oc2ccc(NS(=O)(=O)c3ccccc3)cc2CC1=O
inactive: [1] | [2] | [3] | [4] | [5]

COc1ccc(S(=O)(=O)N(C)C[C@H]2Oc3c(NC(=O)Nc4ccc(C(F)(F)F)cc4)cccc3C(=O)N([C@@H](C)CO)C[C@H]2C)cc1
not listed: [8] | [9] | [10]
inactive: all other assays above

COc1ccc(-c2csc3ncnc(Sc4nnnn4C)c23)cc1
inactive: [1] | [2] | [3] | [8] | [9]

Cn1nnnc1Sc1ncnc2scc(-c3ccc4c(c3)OCO4)c12
inactive: [1] | [2] | [3] | [8] | [9]

N#C[C@@H]1[C@H](c2ccc(-c3ccccc3F)cc2)[C@@H](CO)N1C(=O)Cc1ccccc1
inactive: [1] | [2] | [3] | [8] | [7] | [6]

COc1cccc(C#Cc2ccc([C@H]3[C@@H](CO)N(C(=O)C4CCCC4)[C@H]3C#N)cc2)c1
inactive: [1] | [2] | [3] | [8] | [7] | [6]

N#C[C@H]1[C@@H](c2ccc(C#CC3CCCCC3)cc2)[C@@H](CO)N1S(=O)(=O)c1ccccc1
not listed: [8] | [9] | [10]
inactive: all other assays above

C[C@@H]1CN([C@H](C)CO)C(=O)c2cc(NC(=O)Nc3ccc(C(F)(F)F)cc3)ccc2O[C@@H](C)CCCCO[C@@H]1CN(C)C(=O)NC1CCCCC1
not listed: [8] | [9] | [10]
inactive: all other assays above

CC(C)CC#Cc1ccc2c(c1)O[C@H](CN(C)S(=O)(=O)c1ccc(F)cc1)[C@H](C)CN([C@H](C)CO)S2(=O)=O
inactive: [1] | [2] | [3] | [4] | [5] | [7]

C[C@@H]1CN([C@H](C)CO)C(=O)c2cc(NC(=O)Nc3ccc(C(F)(F)F)cc3)ccc2O[C@@H](C)CCCCO[C@@H]1CN(C)Cc1ccncc1
inactive: [1] | [2] | [3] | [8] | [6]

N#C[C@H]1[C@@H](c2ccc(C#Cc3ccccc3F)cc2)[C@@H](CO)N1C(=O)C1CCCCC1
inactive: [1] | [2] | [3] | [4] | [5] | [6]

O=C(Nc1ccc(F)cc1)N1C[C@@H]2N[C@H](C1)C2c1ccc(/C=C/c2ccccc2)cc1 (some centres undefined)
inactive: [1] | [2] | [3] | [4] | [10] -17.6% | [5] | [7]

C[C@H](O)C#Cc1ccc2c(c1)O[C@@H](CN(C)Cc1ccc(-c3ccccc3)cc1)[C@@H](C)CN([C@H](C)CO)S2(=O)=O
inactive: [1] | [2] | [3] | [4] | [10] -11.2% | [5] | [7]

COc1cccc(C#Cc2ccc([C@@H]3[C@H](C#N)N(C(=O)c4ccccn4)[C@H]3CO)cc2)c1
inactive: [1] | [2] | [3] | [4] | [10] 39.4% | [5]

C[C@H](CO)N1C[C@H](C)[C@H](CN(C)S(=O)(=O)c2ccc(Cl)cc2)Oc2c(NC(=O)Nc3ccc(F)cc3)cccc2C1=O
inactive: [1] | [2] | [3] | [4] | [5] | [7]

C[C@H](CO)N1C[C@H](C)[C@@H](CN(C)Cc2ccc(-c3ccccc3)cc2)Oc2ccc(NC(=O)C3CC3)cc2CC1=O
inactive: [1] | [2] | [3] | [4] | [10] 42.3% [at 2.1 µM, hits give low values] | [5] | [7] | [6]

C[C@@H]1CCCCO[C@@H](CN(C)C(=O)c2ccccc2)[C@@H](C)CN([C@@H](C)CO)C(=O)c2cc(NC(=O)Nc3ccc(C(F)(F)F)cc3)ccc2O1
inactive: [1] | [2] | [3] | [4] | [5] | [7]

Cc1ccc(S(=O)(=O)N(C)C[C@H]2Oc3ccc(NS(=O)(=O)c4ccc(F)cc4)cc3CC(=O)N([C@H](C)CO)C[C@H]2C)cc1
inactive: [1] | [2] | [3] | [4] | [10] 12.5% [at 2.1 µM, hits give low values] | [5] | [7] | [6]

C[C@@H]1CN([C@H](C)CO)C(=O)CCCn2nncc2CO[C@H]1CN(C)Cc1ccc(Oc2ccccc2)cc1
inactive: [1] | [2] | [3] | [4] | [10] 10.8% [at 4.2 µM, hits give low values] | [5] | [7] | [6]

COc1cccc(C#Cc2ccc([C@H]3[C@@H](C#N)N(C(=O)c4ccccn4)[C@@H]3CO)cc2)c1
inactive: [1] | [2] | [3] | [4] | [10] -22.5% [at 0.26 µM, hits give low values] | [5] | [6]

O=C(Nc1ccccc1)N1CCCCN2[C@H](CO)[C@H](c3ccc(C#Cc4ccccc4)cc3)[C@H]2C1
not listed: [8] | [9] | [10]
inactive: all other assays above

O=C(C[C@@H]1CC[C@H]2[C@@H](COC[C@@H](O)CN2Cc2cccc(F)c2)O1)NCC1CCCCC1
inactive: [1] | [2] | [3] | [4] | [10] 45.7% [at 8 µM, hits give low values] | [5] | [7] | [6]

CCCNC(=O)Nc1ccc2c(c1)OC[C@@H](C)N(Cc1ccc(-c3ccccn3)cc1)C[C@@H](C)[C@H](OC)CN(C)C2=O
inactive: [1] | [2] | [3] | [4] | [10] 19.6% [at 1 µM, hits give low values] | [5] | [7] | [6]

C[C@@H]1CCCCO[C@H](CN(C)C(=O)NC2CCCCC2)[C@H](C)CN([C@@H](C)CO)C(=O)c2cc(NS(=O)(=O)c3ccc(Cl)cc3)ccc2O1
inactive: [1] | [2] | [3] | [4] | [10] -10.9% [at 0.26 µM, hits give low values] | [5] | [7] | [6]

COc1ccccc1C#Cc1ccc2c(c1)O[C@@H](CN(C)Cc1cccnc1)[C@H](C)CN([C@H](C)CO)S2(=O)=O
inactive: [1] | [2] | [3] | [4] | [10] 17.1% | [5] | [7]

COc1ccc(CN(C)C[C@@H]2OCCCC[C@H](C)Oc3ccc(NS(=O)(=O)c4ccc(C)cc4)cc3C(=O)N([C@H](C)CO)C[C@H]2C)cc1
inactive: [1] | [2] | [3] | [4] | [10] -36% | [5] | [7]

CCCC#Cc1ccc([C@@H]2[C@@H](C#N)N(S(=O)(=O)c3cccc(F)c3)[C@H]2CO)cc1
inactive: [1] | [2] | [3] | [4] | [10] -20.5% [at 0.5 µM, hits give low values] | [5] | [7]

Cc1cccc(-c2ccc([C@H]3[C@H]4CN(S(=O)(=O)c5cccc(C)c5)CCCCN4[C@H]3CO)cc2)c1
inactive: [1] | [2] | [3] | [4] | [5] | [7]

C[C@H](CO)N1C[C@H](C)[C@H](CN(C)Cc2ccc(C(F)(F)F)cc2)OCCCC[C@H](C)Oc2ccc(NC(=O)Cc3ccccc3)cc2C1=O
inactive: [1] | [2] | [3] | [5]

O=C1CN(S(=O)(=O)Cc2ccccc2)C[C@@H]2[C@@H](c3ccc(C#Cc4ccc(F)cc4)cc3)[C@@H](CO)N12
inactive: [1] | [2] | [3] | [10] -59.7% [at 16 µM, hits give low values] | [5] | [7]

COc1ccc(NC(=O)N2CC(=O)N3[C@H](C2)[C@H](c2ccc(/C=C/c4ccccc4)cc2)[C@@H]3CO)cc1
inactive: [1] | [2] | [3] | [5] | [6]

O=C(C1CCC1)N1CC(=O)N2[C@H](CO)[C@H](c3ccc(C#CCc4ccccc4)cc3)[C@H]2C1
inactive: [1] | [2] | [3] | [5]

C[C@@H]1CCCCO[C@H](CN(C)CC2CCCCC2)[C@H](C)CN([C@H](C)CO)C(=O)c2cc(NS(=O)(=O)c3ccccc3)ccc2O1
inactive: [1] | [2] | [3] | [5] | [7]
